Compound activity deposited in PubChem BioAssay by National Center for Advancing Translational Sciences (NCATS).
Luc counter = Counterscreen for Luciferase (Kinase-Glo TM) Inhibition | Luciferin 4-monooxygenase (Photuris pensylvanica), Q27757 | Kinase-Glo luciferase, ATP luminescence, 8 min | Potency, µM (doses to about 38.3 µM), without a hit: top-dose activity change, negative = inhibition, hits mostly inhibitors | 200,000 tested, 0.28% active; further: on the % scale 0 is the no-effect control and ±100 the full control effect; nearly all actives have a fitted effect of over 60% in size
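Light output from Kinase-Glo luciferase with luciferin and 10 uM ATP in 50 mM imidazole pH 7.2, KCl, MgCl2, Tween 20, BSA; compound pin-delivered, 8-min ambient incubation, then luminescence read.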
Rab9 prom act = qHTS Assay for Rab9 Promoter Activators | 320,000 tested, 2.8% active | Potency, µM (series often up to 9.22 µM), without a hit: top-dose activation, negative = inhibition, usual class: activators | Huh7 Rab9 promoter-luciferase reporter, luminescence, 24 h; further: % of control where 0% means no effect; nearly all actives have a fitted effect of over 60% in size
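Huh7 cells stably carrying Rab9 promoter–luciferase reporter, plated 1500 cells/well, compound added after 2 h and incubated 24 h at 37 °C; luciferase luminescence then read after 10 min with detection reagent.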
FLuc modulator = qHTS profiling assay for firefly luciferase inhibitor/activator using purifed enzyme and Km concentrations of substrates (counterscreen for miR-21 project); Potency, µM (doses to about 57.5 µM), inactives show top-dose activity change, negative = inhibition, actives largely listed as inhibitors; 360,000 tested, 6.9% active; purified FLuc, Km substrates, luminescence inhibition; Luciferin 4-monooxygenase (Photinus pyralis), P08659;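 further: plate controls were vehicle for no effect and reference inhibitor for full effect; nearly all actives have a fitted effect of over 55% in size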
Target sequence (P08659 whole entry, looked up): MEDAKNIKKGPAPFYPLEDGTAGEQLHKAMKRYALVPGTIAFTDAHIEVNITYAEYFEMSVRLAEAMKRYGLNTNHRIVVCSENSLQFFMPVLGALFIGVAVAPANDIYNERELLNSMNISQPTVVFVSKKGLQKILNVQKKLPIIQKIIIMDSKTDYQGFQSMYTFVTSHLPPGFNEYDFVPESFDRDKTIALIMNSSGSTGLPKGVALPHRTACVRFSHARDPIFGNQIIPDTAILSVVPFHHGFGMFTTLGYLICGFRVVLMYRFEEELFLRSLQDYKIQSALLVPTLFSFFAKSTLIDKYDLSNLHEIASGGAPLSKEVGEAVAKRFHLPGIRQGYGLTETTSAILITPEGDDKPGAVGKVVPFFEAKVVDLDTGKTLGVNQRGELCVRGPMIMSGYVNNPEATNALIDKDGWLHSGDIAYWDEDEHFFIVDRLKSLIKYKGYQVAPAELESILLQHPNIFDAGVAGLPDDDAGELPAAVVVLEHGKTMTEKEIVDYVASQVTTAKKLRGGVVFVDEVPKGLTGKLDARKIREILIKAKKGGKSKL
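Purified P. pyralis luciferase (10nM final) with 10uM D-luciferin and 10uM ATP (Km levels) in 50mM Tris acetate pH 7.5, 10mM Mg acetate, 0.01% Tween-20, 0.05% BSA; qHTS 6-point titration, ~60 µM downward; luminescence read.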
SMN2 splice up = qHTS Assay for Enhancers of SMN2 Splice Variant Expression. HEK293 SMN2-luciferase splicing reporter, luminescence, 30-36 h. Potency, µM (doses to about 46.1 µM), inactives show at the top dose activity change, positive = activation, actives largely listed as activators. 210,000 tested, 2.8% active. AID 1458, 2008; further: % of control where 0% means no effect; nearly all actives have a fitted effect of over 55% in size
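HEK293 cells carry an SMN2 minigene-luciferase reporter in which exon 7 inclusion puts luciferase in frame. Cells were seeded at 2000 cells/well, attached for 10-12 hours, then exposed to compounds for 30-36 hours at 37C before ONE-Glo luminescence.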
NPC1 promoter act = qHTS Assay for NPC1 Promoter Activators. Huh7 NPC1 promoter luciferase reporter, 24 h. AID 485313, 2010. Potency, µM (titrated, usually from 9.22 µM), for the others: top-dose activation, hits mostly activators. 320,000 tested, 2.4% active; further: % of control where 0% means no effect; nearly all actives have a fitted effect of over 60% in size
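Luciferase expression driven by the NPC1 promoter was measured in stably transfected Huh7 cells after a 24 h compound incubation, using a luciferase reagent and a luminescence read.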
ELG1 genotox = qHTS screen for small molecules that induce genotoxicity in human embryonic kidney (HEK293T) cells expressing luciferase-tagged ELG1 | HEK293T ELG1-luciferase reporter, luminescence, 16 h | Potency, µM (top dose mostly 46 µM), without a hit: at the highest dose activity change, positive = activation, usual class: activators | 330,000 tested, 1.3% active | AID 504466, 2011; further: % of control where 0% means no effect; nearly all actives have a fitted effect of over 60% in size
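DMSO vehicle served as control against compound-treated ELG1-luciferase HEK293T cells; exposure lasted 16 hr at 37 °C and 5% CO2, followed by ONE-Glo luminescence detection after 30 min.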
The depositor's hits bear a star; ? = inconclusive; / = not tested or not shown; [ ] = another dose, or the depositor's remark. The list is not random: actives were taken first. Their share in the collection is about 7.3%. The call rests on the fitted dose curve; in most records, active means well fitted curve in the direction sought with a large enough effect; inconclusive means small, poorly fitted or top-dose-only effect, or another doubt; inactive means no such curve, though single readings can be large; an effect the other way counts as inactive or inconclusive. Potency means the concentration at half of the fitted maximal effect.

SMILES	Luc counter	Rab9 prom act	FLuc modulator	SMN2 splice up	NPC1 promoter act	ELG1 genotox
Cc1cccc2cc(CN(CCCO)C(=O)Nc3ccc(Cl)cc3)c(=O)[nH]c12	2%	3%	?	-11%	-3%	2%
O=C(/C=C/c1ccc(Cl)c([N+](=O)[O-])c1)Nc1cccc(NC(=O)c2ccco2)c1	-3%	-3%	?	25%	-31%	-2%
Cc1nc2ccccn2c1C(=O)NN	/	-11%	1%	/	2%	1%
Cc1nc(Oc2ccccc2C)c2oc3ccccc3c2n1	/	/	2%	/	/	/
O=C(O)c1cc(-c2ccccc2)nn1Cc1ccccc1	/	/	?	1%	/	/
Cc1ccc(-c2cn3nc(N4CCCC(C(=O)NCc5ccc(F)cc5)C4)sc3n2)cc1 (stereo not given)	/	/	8.5µM*	/	/	/
CCCCc1cc2c(cn1)=C(OC(=O)c1ccc(Cl)nc1)C(C)(OC(=O)CC)C(=O)C=2 (stereo not given)	-4%[7.66 µM]	/	/	-7%[9.22 µM]	/	/
COc1cc(/C=N/N2C(=O)C3C4C=CC(CC4)C3C2=O)ccc1O (stereo not given)	/	6%	?	/	1%	9%
Fc1ccc(CSc2nsc(SCc3ccc(F)cc3)n2)cc1	-3%	-5%	-1%	-5%	2%	-3%
O=C1CN(C(=O)c2cccc(Br)c2)C(c2ccccc2)c2cc(Cl)ccc2N1 (stereo not given)	/	/	-3%	/	/	/
COc1ccc(CCNC(=O)c2ccc3nc(Cc4ccccc4)oc3c2)cc1OC	/	/	-18%	/	/	/
CC(C)(CO)[C@H](O)C(=O)NCCC(=O)O	2%[17.1 µM]	/	/	-1%[20.6 µM]	/	/
Cc1occc1C(=O)Nc1ccc2c(c1)OCO2	?	2.8µM*	24µM*	13µM*	3.5µM*	21µM*
CSc1cccc(NC(=O)Cn2c(=O)n(Cc3ccccc3)c(=O)c3sc4ccccc4c32)c1	/	/	-1%	-1%	/	/
COc1ccccc1-c1nc(-c2cccc(C)c2)no1	?	0.11µM*	1.2µM*	4.5µM*	0.32µM*	1.2µM*
Cc1ccc(S(=O)(=O)N/N=c2\oc3ccccc3cc2C(=O)Nc2cccc(C)c2)cc1	-5%	-2%	-1%	12%	-1%	13%
CCCOc1ccc(-c2cnc(SCC(N)=O)nc2N)cc1	-2%	2%	-13%	-24%	2%	0%
Cc1n[nH]c(=S)n1/N=C/c1ccc(OCc2ccc(Cl)cc2)cc1	-7%	13%	19µM*	-6%	15%	2%
Cc1nnc(SCC(=O)Nc2ccc(Br)cc2)[nH]c1=O	/	/	?	5%	/	/
CCC(C)c1ccc(NC(=O)N2CCOCC2)cc1 (stereo not given)	/	2.5µM*	15µM*	/	2.5µM*	?
CCc1ccc(-n2c(CCC(=O)O)ccc2-c2ccc(F)cc2)cc1	/	/	?	-2%	/	/
COc1ccc(Cl)cc1Nc1nc2ccc(C(=O)c3ccccc3)cc2n2cnnc12	/	/	-1%	/	/	/
COc1ccccc1C(=O)NCC(=O)Nc1ccc2c(c1)CCC2	/	26%	12µM*	/	?	?
CCCCOC(=O)Nc1ccc(C(=O)OCCC)cc1	14%	6%	19µM*	-11%	23%	?
Cc1ccc(C)c(CS(=O)(=O)c2cn(CC(=O)N(C(C)C)C(C)C)c3ccccc23)c1	/	/	6%	/	/	/
SMILES	Luc counter	Rab9 prom act	FLuc modulator	SMN2 splice up	NPC1 promoter act	ELG1 genotox
COc1ccccc1-c1noc(-c2cc(OC)c(OC)c(OC)c2)n1	3%	-6%	-20%	17%	0%	0%
CCCCNC(=O)CCC(=O)Nc1ccc2nc(N3CCOCC3)cc(C)c2c1	5%	?	15µM*	21%	?	12%
CCCCCC(=O)NC(=S)Nc1ccc(N2CCCCC2)c(Cl)c1	/	2%	1%	/	-2%	1%
O=C(/C=C/c1ccco1)NC(=S)Nc1ccccn1	-5%	2.8µM*	13µM*	?	3.2µM*	15%
COc1ccc(CNS(=O)(=O)c2cnc(N)nc2)c(OC)c1	/	/	-1%	/	/	/
CCCCc1nc2c(c3c1C[C@H](C)OC3)CN(C(=O)N[C@@H](C)c1ccccc1)CC2	0%[7.66 µM]	/	/	8%[9.22 µM]	/	/
CCn1c2ccccc2c2nnc(SCC(=O)Nc3c(C)n(C)n(-c4ccccc4)c3=O)nc21	1%	0%	0%	-11%	-3%	-1%
Cc1ccc2c(ccn3cc4c(c(=O)n(C)c(=O)n4C)c23)c1	-15%	-16%	2.7µM*	-6%	4%	?
O=S(=O)(c1cccc(F)c1)N1CCC(Oc2ccc(-n3cnnn3)cc2)CC1	/	/	5%	3%	/	/
Cc1ccc(NC(=O)NC2CCCCCCC2)cc1	/	2.2µM*	7.6µM*	/	1.3µM*	?
CC(Cc1ccc(O)c(O)c1)(NN)C(=O)O (stereo not given)	-3%	/	/	-1%	/	/
CC(=O)Nc1ccc2c(c1)CCC2=O	-2%	-1%	-1%	13%	0%	0%
Cc1cc(N2CCCCC2)n2ncc(-c3ccc(Cl)cc3)c2n1	-1%	2.8µM*	2.4µM*	-15%	4µM*	2.1µM*
O=C(CNC(=O)c1ccccc1F)c1ccccc1	/	0.45µM*	3.4µM*	/	0.45µM*	4.1µM*
CCN1C(=S)SC(=O)C1=C1C=C(C)N(Cc2ccco2)C(C)=C1	-1%	0.63µM*	3.4µM*	?	1.4µM*	2.6µM*
O=C(Nc1ccccn1)c1ccc2c(c1)OCCO2	?	0.63µM*	6.7µM*	2.5µM*	1.1µM*	8%
CCc1ccc(CN(Cc2ccco2)c2cnc(S(C)(=O)=O)nc2C(=O)Nc2ccc(C)c(Cl)c2)cc1	/	/	-5%	/	/	/
Nc1ncnc2nc(Sc3ccc(Cl)cc3)[nH]c12	4%	-4%	-2%	-27%	-2%	1%
O=[N+]([O-])c1ccc(/C=N/N2CCCCC2)cc1	/	29%[1.84 µM]	9.5µM*	/	2.5µM*	?
Cc1ccc(-c2c(CN3CCN(c4cccc(C)c4)C(C)C3)csc2C)cc1 (stereo not given)	/	/	0%	/	/	/
O=C(CC(SCCO)c1ccc2c(c1)OCO2)c1ccco1 (stereo not given)	-8%	?	4.8µM*	-5%	?	?
COCC(C)n1c(C)cc(C(=O)Cn2nc(C(=O)O)c3ccccc3c2=O)c1C (stereo not given)	1%	23%	7.6µM*	2%	0%	?
CC(C)(C)N(Cc1ccccc1)C(=O)c1ccc2c(c1)OCCO2	10%	-5%	-1%	-8%	2%	-2%
COc1ccc(-c2cc(N3C(=O)Nc4ccccc4N3O)n[nH]2)c(OC)c1	2%	-2%	15µM*	-8%	-2%	-10%
Nc1c(-c2ccc(Cl)cc2)cnc2c(-c3ccccc3)cnn12	/	1.3µM*	0.48µM*	/	0.32µM*	1.6µM*
